An excerpt weighted towards active compounds, which were near 2.4% of everything screened.
D2 PAM-1: HTS Assay for Positive Allosteric Modulators of the Human D2 Dopamine Receptor: Primary Screen for Potentiators; potentiation, % at 10 µM; HEK293 T-REx D2, calcium flux, EC20 dopamine potentiation; D(2) dopamine receptor (Homo sapiens), P14416; hit rate 0.34% among 340,000;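 active = potentiation over 3 SD above the plate norm, cut at about 30% in these data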; also: 0% is about no effect
Target sequence (P14416 whole entry, looked up): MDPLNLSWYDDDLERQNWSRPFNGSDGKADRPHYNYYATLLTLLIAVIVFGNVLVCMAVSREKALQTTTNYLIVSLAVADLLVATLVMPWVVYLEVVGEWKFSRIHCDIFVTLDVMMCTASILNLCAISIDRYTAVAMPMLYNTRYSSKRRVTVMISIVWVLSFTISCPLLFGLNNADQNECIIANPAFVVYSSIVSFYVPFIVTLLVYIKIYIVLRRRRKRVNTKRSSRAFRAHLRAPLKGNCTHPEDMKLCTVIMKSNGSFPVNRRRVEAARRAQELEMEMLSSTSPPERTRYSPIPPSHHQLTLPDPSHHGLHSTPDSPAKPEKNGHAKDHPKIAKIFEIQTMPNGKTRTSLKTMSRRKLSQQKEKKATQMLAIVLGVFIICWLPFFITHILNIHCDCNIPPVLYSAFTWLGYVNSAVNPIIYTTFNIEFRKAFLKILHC
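Primary screen. Calcium kinetics in induced HEK293 T-REx D2 cells: compound pre-addition 180 s, EC20 dopamine, 180 s more.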
D2 antagonist: HTS Assay for Allosteric Antagonists of the Human D2 Dopamine Receptor: Primary Screen for Antagonists | D(2) dopamine receptor (Homo sapiens), P14416 | HEK293 TREx D2 cells, calcium flux, dopamine EC80 | inhibition, % at 10 µM | hit rate 2% among 340,000 | AID 485344, 2010; in the data active = inhibition above about 30%; inactive = below that, where a call was filed; also: 0% is about no effect
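HEK293 T-REx D2 cells, tet-induced, calcium dye no-wash. Cpd pintool add, 180 s kinetic, then EC80 DA, 180 s kinetic. Ca flux read.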
D2 ag-1: HTS Assay for Allosteric Agonists of the Human D2 Dopamine Receptor: Primary Screen for Agonists. D(2) dopamine receptor (Homo sapiens), P14416. HEK293 T-REx D2 cells, calcium flux agonist mode. activation, % at 2 µM. hit rate 0.53% among 340,000. AID 485358, 2010;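 active = activation over 3 SD above normal in the single-dose calcium agonist read, cut at about 30% in these data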; also: 0% is about no effect
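Tetracycline-induced HEK293 T-REx cells with force-coupled D2 receptor, plated overnight at 30 C, loaded with no-wash calcium dye. After a 10 s baseline, compound was pin-added and calcium flux read kinetically for 180 s; calcium rises flagged agonists.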
D2 ag-2: Beta-Arrestin HTS for Positive Allosteric Modulators of the Human D2 Dopamine Receptor: Agonists; D(2) dopamine receptor (Homo sapiens), P14416; AID 624465, 2012; DiscoveRx PathHunter D2 beta-arrestin, luminescence, 90 min; 100% = 57 uM dopamine signal; hit rate 0.084% among 360,000; activation, % (test concentration not listed); in the data active = activation above about 40%; inconclusive = between about 15% and that limit
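Agonist mode: compounds alone added to overnight-plated D2 PathHunter cells for 90 min at 37 C, with 57 uM final dopamine (EC100) defining full response. Beta-arrestin recruitment detected by chemiluminescent reagent, read after 1 h at ambient temperature.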
D2 PAM-2: Beta-Arrestin HTS for Positive Allosteric Modulators of the Human D2 Dopamine Receptor: Potentiators; D(2) dopamine receptor (Homo sapiens), P14416; DiscoveRx D2 beta-arrestin cells, luminescence, 90 min; 100% = 57 uM dopamine signal; potentiation, % (concentration not given with the values); hit rate 0.23% among 360,000; AID 624464, 2012; in the data active = potentiation above about 50%; inconclusive = mostly about 30% to 49%
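PathHunter D2 cells, attached overnight at 37 deg C, received compound in DMSO plus dopamine at EC20 (50 nM final) for 90 min at 37 deg C. Beta-arrestin recruitment was read as luminescence after 1 h with detection reagent at ambient temperature.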
* marks the source's active call; other numbers are inactive results.

O=C(N/N=C/c1cn[nH]c1-c1ccccc1)c1ccco1 was read as D2 PAM-1 13, D2 antagonist 4, D2 ag-1 1, D2 ag-2 0 and D2 PAM-2 -4.
`COc1cc(C(=O)ON=C2C=C(C)C(=O)C(C)=C2)cc(OC)c1OC` gave D2 PAM-1 3, D2 antagonist 22, D2 ag-1 0, D2 ag-2 15 and D2 PAM-2 64*.
`Cn1c(=O)[nH]c(=O)c2c1ncn2CCN1CCOCC1` gave D2 PAM-1 6, D2 antagonist 38*, D2 ag-1 0, D2 ag-2 -1 and D2 PAM-2 -18.
`CCOc1ccc(NS(=O)(=O)c2ccc3c4c(cccc24)C(=O)N3)cc1` gave D2 PAM-1 -1 and D2 ag-1 5.
For Cc1ccc(SCC(=O)NCc2ccco2)cc1 the results were D2 PAM-1 3, D2 antagonist 19, D2 ag-1 2, D2 ag-2 -3 and D2 PAM-2 -1.
`CC(=O)NC1CCCC(NC(C)=O)C1` (stereo not given) gave D2 ag-2 1 and D2 PAM-2 -4.
For COc1cccc(-c2nc(S(=O)(=O)c3ccc(C)cc3)c(N3CCCCC3)o2)c1 the results were D2 PAM-1 10 and D2 ag-1 0.
Screening O=C(NCCNC(=O)c1ccco1)c1ccco1 returned D2 antagonist -2, D2 ag-1 -3, D2 ag-2 -4 and D2 PAM-2 1.
For COc1ccc(NC(=O)N2CCN(S(C)(=O)=O)CC2)cc1 the results were D2 PAM-1 12, D2 antagonist 34*, D2 ag-1 2, D2 ag-2 -1 and D2 PAM-2 -4.
For Cn1cc(S(=O)(=O)c2ccc(Cl)cc2)c(=O)c2cc(F)c(N3CCOCC3)cc21 the results were D2 PAM-1 -2 and D2 ag-1 1.
COc1ccc(NC(=O)CC2C(=O)N(c3ccc(F)cc3)C(=S)N2NC(=O)c2ccc(Cl)cc2)cc1 (stereo not given) was read as D2 PAM-1 -8, D2 antagonist 37*, D2 ag-1 -1, D2 ag-2 -7 and D2 PAM-2 -4.
Screening O=C(CCCCCn1c(=O)c2sccc2n(CC(=O)Nc2cccc(Cl)c2)c1=O)NCc1ccc2c(c1)OCO2 returned D2 PAM-1 17 and D2 ag-1 2.
Screening COc1ccc(C(=O)O/N=C(\N)c2ccncc2)cc1OC returned D2 PAM-1 -3, D2 antagonist 1, D2 ag-1 0, D2 ag-2 inconclusive and D2 PAM-2 85*.
`O=C(CCN1CCCCCC1)Nc1cccc(F)c1` gave D2 PAM-1 -20, D2 antagonist -7, D2 ag-1 0, D2 ag-2 -3 and D2 PAM-2 -18.
For COc1ccc(OC)c(NC(=O)CSc2n[nH]c(-c3ccccc3Cl)n2)c1 the results were D2 PAM-1 -4 and D2 ag-1 0.
Cc1ccc(C(NC(=O)c2ccccc2S(C)(=O)=O)c2ccccc2)cc1 (stereo not given) was read as D2 PAM-1 34*, D2 antagonist -17, D2 ag-1 -1, D2 ag-2 -1 and D2 PAM-2 -5.
`O=S1(=O)CCOC[C@H](c2ccccc2)N1Cc1ccccc1` gave D2 PAM-1 -9, D2 antagonist 30*, D2 ag-1 0, D2 ag-2 -1 and D2 PAM-2 -5.
For COc1ccc(C(C)NC(=O)CN(c2cc(OC)ccc2OC)S(=O)(=O)c2ccccc2)cc1 (stereo not given) the results were D2 PAM-1 0 and D2 ag-1 0.
Screening O=c1c2ccsc2ncn1Cc1ccc(Cl)cc1 returned D2 PAM-1 3, D2 antagonist 38*, D2 ag-1 1, D2 ag-2 -8 and D2 PAM-2 -2.
O=C(CN1C(=O)c2ccccc2C1=O)N1CCCCC1 was read as D2 PAM-1 3, D2 antagonist -14, D2 ag-1 1, D2 ag-2 -4 and D2 PAM-2 -1.
For Cc1ccn(CCNC(=O)C2CCC(=O)N(CCc3ccc(Cl)cc3)C2)n1 (stereo not given) the results were D2 PAM-1 35*, D2 antagonist 2, D2 ag-1 0, D2 ag-2 -1 and D2 PAM-2 16.
`CC(C)n1cc(C(=O)c2ccccc2O)cc(C#N)c1=O` gave D2 PAM-1 -2, D2 antagonist -8, D2 ag-1 0, D2 ag-2 -3 and D2 PAM-2 -9.
CN1CCN(/C(=N\O)c2nonc2N)CC1 was read as D2 PAM-1 -7, D2 antagonist -5, D2 ag-1 0, D2 ag-2 -3 and D2 PAM-2 -35.
O=C(CN1C(=O)c2ccc([N+](=O)[O-])cc2C1=O)NCc1ccc(C(=O)O)cc1 was read as D2 PAM-1 0, D2 antagonist 4, D2 ag-1 1, D2 ag-2 9 and D2 PAM-2 51*.
O=C(CCS(=O)(=O)c1cc2c(cc1Cl)NC(=O)CO2)NCCc1ccccc1 was read as D2 PAM-1 -3, D2 antagonist -3, D2 ag-1 1, D2 ag-2 -7 and D2 PAM-2 0.
Screening OCCN(Cc1ccccc1)CC1CCCCC1 returned D2 PAM-1 9, D2 antagonist -7, D2 ag-1 1, D2 ag-2 -3 and D2 PAM-2 -20.
Screening CC(C)(C)c1ccc(C(=O)NC2=NC(c3cccc(F)c3)CC(=O)N2)cc1 (stereo not given) returned D2 ag-1 -1.
Screening COc1cccc(CNCc2cccc(Br)c2)c1OC returned D2 PAM-1 -10, D2 antagonist 36*, D2 ag-1 1, D2 ag-2 7 and D2 PAM-2 -15.
OC(C#CCN1CCCC1)(c1ccccc1)c1cccnc1 (stereo not given) was read as D2 PAM-1 -10, D2 antagonist -1, D2 ag-1 2, D2 ag-2 -2 and D2 PAM-2 -17.
CCc1noc(C)c1C(=O)N1CCN(S(=O)(=O)c2ccc(Cl)cc2)CC1 was read as D2 PAM-1 2, D2 antagonist -39, D2 ag-1 0, D2 ag-2 -6 and D2 PAM-2 -2.
`O=C(NCc1ccccc1Cl)NC(=O)c1ccccc1` gave D2 PAM-1 -13, D2 antagonist 33*, D2 ag-1 0, D2 ag-2 1 and D2 PAM-2 -3.

From PubChem BioAssay
